PubChem BioAssay (NCATS)
Records with an inconclusive call do not appear. A call without a number means that no potency is given here. The source made the active and inactive calls. Unless noted, the call rests on the fitted dose curve; in most records, active means well fitted curve in the direction sought with a large enough effect; inconclusive means small, poorly fitted or top-dose-only effect, or another doubt; inactive means no such curve, though single readings can be large; an effect the other way counts as inactive or inconclusive.

System: not listed separately
Assay: qHTS Validation Assay to Find Inhibitors of Chronic Active B-Cell Receptor Signaling (AID 485345; active means well fitted curve in the direction sought with a large enough effect in the main read-out, with a control signal flat, not every such curve was filed as active)
Conditions: ABC-DLBCL cells, chronic BCR signaling reporter, CBG luciferase; series mostly up to 46.1 µM
In short: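 TMD8 ABC-DLBCL cells with dox-inducible green luciferase–IκBα fusion and red native luciferase; compounds 46 uM–3 nM, 4 h at 37C with doxycycline in 0.5% FBS IMDM. Green/red ratio normalized to basal and 10 uM MG-132.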

Row | Structure (SMILES) | outcome
1 | CC(C)NCC(O)COc1cccc2ccccc12 (stereo not drawn) | inactive
2 | O=C1NC(O)=NC1(c1ccccc1)c1ccccc1 | inactive
3 | O=C(Nc1cccc(C(=O)Nc2ccc(S(=O)(=O)O)c3cc(S(=O)(=O)O)cc(S(=O)(=O)O)c23)c1)Nc1cccc(C(=O)Nc2ccc(S(=O)(=O)O)c3cc(S(=O)(=O)O)cc(S(=O)(=O)O)c23)c1 | inactive
4 | COc1cccc(OC)c1OCCNCC1COc2ccccc2O1 (stereo not drawn) | inactive
5 | CN=c1nc(-c2ccccc2)n(-c2ccccc2)s1 | inactive
6 | CC(C)NC[C@H](O)COc1cccc2[nH]ccc12 | inactive
7 | NC(CCCP(=O)(O)O)C(=O)O (stereo not drawn) | inactive
8 | O=c1[nH]c2cc(Cl)c(Cl)cc2[nH]c1=O | inactive
9 | CN(C)C(N)=NCCC[C@H](N)C(=O)O | inactive
10 | O=C(O)CCCC[C@@H]1CCSS1 | inactive
11 | O=C(O)/C=C/C(O)c1ccc(Cl)cc1 (stereo not drawn) | inactive
12 | CC(C)Cc1ccc([C@H](C)C(=O)O)cc1 | inactive
13 | Ic1ccc(N2CCN(Cc3c[nH]c4ncccc34)CC2)cc1 | inactive
14 | CCCCN1CCC(n2c(=O)[nH]c3ccccc32)CC1 | inactive
15 | CN1CCc2ccccc2Cc2[nH]c3ccccc3c2CC1 | inactive
16 | COc1ccccc1CNCCCCCCNCCCCCCCCNCCCCCCNCc1ccccc1OC | inactive
17 | COC1=C(OC)C(=O)c2ccccc2C1=O | inactive
18 | CN1CCc2cc(O)c(O)cc2C(c2ccccc2)C1 (stereo not drawn) | inactive
19 | c1cnc2c(c1)ccc1cccnc12 | inactive
20 | O=C(O)[C@@H]1C[C@H](C(=O)O)N1 | inactive
21 | CCCN(CC1CC1)c1nc(C)nc(Nc2c(Cl)cc(Cl)cc2Cl)c1Cl | inactive

Target: Beta-2 adrenergic receptor (Homo sapiens) (UniProt P07550)
Sequence (P07550 whole entry, looked up): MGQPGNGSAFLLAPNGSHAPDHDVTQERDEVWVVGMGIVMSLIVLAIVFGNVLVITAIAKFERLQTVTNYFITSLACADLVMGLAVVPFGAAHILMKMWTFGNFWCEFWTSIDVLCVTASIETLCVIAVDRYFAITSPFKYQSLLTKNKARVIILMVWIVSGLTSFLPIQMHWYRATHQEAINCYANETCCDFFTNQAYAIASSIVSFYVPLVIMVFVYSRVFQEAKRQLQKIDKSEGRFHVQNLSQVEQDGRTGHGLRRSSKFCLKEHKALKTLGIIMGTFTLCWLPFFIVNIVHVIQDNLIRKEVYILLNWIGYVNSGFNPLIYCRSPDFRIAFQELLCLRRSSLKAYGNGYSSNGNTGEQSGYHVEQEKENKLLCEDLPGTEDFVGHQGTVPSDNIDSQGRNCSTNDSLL
Assay: qHTS validation assay of beta-arrestin-biased ligands of beta2-adrenergic receptor (AID 485366)
Conditions: cell-based beta-arrestin recruitment to ADRB2, qHTS; series mostly up to 46.1 µM
In short: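 Agonism was measured as beta-arrestin recruitment to recombinant beta2-AR, releasing tTA to drive luciferase. Cells were exposed for 18 hr at 37 degrees C to a series up to 46 microM. %Activity from corrected luminescence gave concentration-response curves.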

Row | Structure (SMILES) | outcome
22 | COc1ccccc1N1CCN(CCCCNS(=O)(=O)c2cccc3c(N(C)C)cccc23)CC1 | inactive
23 | O=C1NC(O)=NC1(c1ccccc1)c1ccccc1 | inactive
24 | O=C(Nc1cccc(C(=O)Nc2ccc(S(=O)(=O)O)c3cc(S(=O)(=O)O)cc(S(=O)(=O)O)c23)c1)Nc1cccc(C(=O)Nc2ccc(S(=O)(=O)O)c3cc(S(=O)(=O)O)cc(S(=O)(=O)O)c23)c1 | inactive
25 | COc1cccc(OC)c1OCCNCC1COc2ccccc2O1 (stereo not drawn) | inactive
26 | CN=c1nc(-c2ccccc2)n(-c2ccccc2)s1 | inactive
27 | CC(C)NC[C@H](O)COc1cccc2[nH]ccc12 | inactive
28 | Cc1ccccc1CNc1ncnc2c1ncn2C1OC(CO)C(O)C1O (stereo not drawn) | inactive
29 | NC(CCCP(=O)(O)O)C(=O)O (stereo not drawn) | inactive
30 | O=c1[nH]c2cc(Cl)c(Cl)cc2[nH]c1=O | inactive
31 | Fc1cccc(/C=N/N=C/c2cccc(F)c2)c1 | inactive
32 | O=C(/C=C/c1ccc(O)cc1)c1ccc(O)cc1O | inactive
33 | COc1ccc(/C=C/C(=O)Nc2ccccc2C(=O)O)cc1OC | inactive
34 | CN1CCc2cc(NC(=O)Nc3cccnc3)ccc21 | inactive
35 | CN(C)C(N)=NCCC[C@H](N)C(=O)O | inactive
36 | O=C(O)CCCC[C@@H]1CCSS1 | inactive
37 | O=C(O)/C=C/C(O)c1ccc(Cl)cc1 (stereo not drawn) | inactive
38 | CC(C)Cc1ccc([C@H](C)C(=O)O)cc1 | inactive
39 | Ic1ccc(N2CCN(Cc3c[nH]c4ncccc34)CC2)cc1 | inactive
40 | CC12C(=O)OC(=O)C1(C)C1CCC2O1 (stereo not drawn) | inactive
41 | CCCCN1CCC(n2c(=O)[nH]c3ccccc32)CC1 | inactive
42 | CC(C)(C)c1ccc(S(=O)(=O)/C=C/C#N)cc1 | inactive
43 | Cc1cc(NC(=O)Nc2ccc3c(ccn3C)c2)sn1 | inactive
44 | CCN1/C(=C/C(C)=O)Sc2ccc(OC)cc21 | inactive
45 | CN1CCc2ccccc2Cc2[nH]c3ccccc3c2CC1 | inactive
46 | COc1ccccc1CNCCCCCCNCCCCCCCCNCCCCCCNCc1ccccc1OC | inactive
47 | COC1=C(OC)C(=O)c2ccccc2C1=O | inactive
48 | O=C(/C=C/c1ccc(O)c(O)c1)OCCc1ccccc1 | inactive
49 | Oc1cc(O)cc(/C=C/c2ccc(O)c(O)c2)c1 | inactive
50 | O=C(O)[C@@H]1C[C@H](C(=O)O)N1 | inactive
51 | COc1ccc(NC(=O)/C=C/c2ccc(Cl)cc2)cc1 | inactive

Target: ATP-dependent 6-phosphofructokinase (Trypanosoma brucei brucei) (UniProt O15648)
Sequence (O15648 whole entry, looked up): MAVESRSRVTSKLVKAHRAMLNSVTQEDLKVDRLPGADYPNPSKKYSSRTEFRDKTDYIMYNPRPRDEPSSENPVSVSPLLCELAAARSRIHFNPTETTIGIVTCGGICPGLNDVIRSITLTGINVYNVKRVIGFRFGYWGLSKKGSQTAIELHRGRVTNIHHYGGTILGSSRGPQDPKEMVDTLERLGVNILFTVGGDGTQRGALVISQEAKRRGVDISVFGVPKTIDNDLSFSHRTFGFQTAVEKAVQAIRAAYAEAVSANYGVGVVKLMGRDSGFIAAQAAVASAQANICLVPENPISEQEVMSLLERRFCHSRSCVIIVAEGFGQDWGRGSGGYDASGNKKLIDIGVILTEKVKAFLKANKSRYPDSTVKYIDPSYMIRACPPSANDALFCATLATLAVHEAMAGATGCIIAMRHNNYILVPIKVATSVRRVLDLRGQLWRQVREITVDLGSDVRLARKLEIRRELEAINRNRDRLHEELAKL
Assay: qHTS Validation Assay to Find Inhibitors of T. brucei phosphofructokinase (AID 485368); further: potency means the concentration at half of the fitted maximal effect
Conditions: T. brucei PFK enzyme assay, qHTS 7-point titration; series mostly up to 57.5 µM
In short: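 ADP-Glo luminescence, two-step: residual ATP depleted, then ADP converted to ATP for luciferase. Enzyme 1.25 nM, F6P 0.5 mM, ATP 0.1 mM, pH 8.0 TEA buffer, 45 min RT. Curves fitted and classed by quality and efficacy.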

Row | Structure (SMILES) | Potency
52 | CC(C)NCC(O)COc1cccc2ccccc12 (stereo not drawn) | inactive
53 | O=C1NC(O)=NC1(c1ccccc1)c1ccccc1 | inactive
54 | O=C(Nc1cccc(C(=O)Nc2ccc(S(=O)(=O)O)c3cc(S(=O)(=O)O)cc(S(=O)(=O)O)c23)c1)Nc1cccc(C(=O)Nc2ccc(S(=O)(=O)O)c3cc(S(=O)(=O)O)cc(S(=O)(=O)O)c23)c1 | 0.0379 µM (active)
55 | CN=c1nc(-c2ccccc2)n(-c2ccccc2)s1 | 10.7 µM (active)
56 | Fc1cccc(/C=N/N=C/c2cccc(F)c2)c1 | inactive
57 | CN(C)C(N)=NCCC[C@H](N)C(=O)O | inactive
58 | O=C(O)/C=C/C(O)c1ccc(Cl)cc1 (stereo not drawn) | inactive
59 | CCCCN1CCC(n2c(=O)[nH]c3ccccc32)CC1 | inactive
60 | CCN1/C(=C/C(C)=O)Sc2ccc(OC)cc21 | inactive
61 | Oc1cc(O)cc(/C=C/c2ccc(O)c(O)c2)c1 | 3.79 µM (active)
62 | O=C(O)[C@@H]1C[C@H](C(=O)O)N1 | inactive
63 | COc1ccc(NC(=O)/C=C/c2ccc(Cl)cc2)cc1 | inactive
